From PubChem BioAssay AID707 (Columbia University Molecular Screening Center, 2007)
Among all 91,000 compounds or so, about 310 (0.34%) were called active. Rule as the data show it: active = inhibition above about 80%; inactive = the rest. The full list was thinned out, with actives kept by preference.

molecular target: Bifunctional epoxide hydrolase 2 (Homo sapiens) (UniProt P34913); experiment: sEH enzyme activity blockers – biochemical, human sEH, primary screen (AID 707); settings: recombinant human sEH enzymatic activity assay; at 2 µM; active compounds read high
Sequence (P34913 whole entry, looked up): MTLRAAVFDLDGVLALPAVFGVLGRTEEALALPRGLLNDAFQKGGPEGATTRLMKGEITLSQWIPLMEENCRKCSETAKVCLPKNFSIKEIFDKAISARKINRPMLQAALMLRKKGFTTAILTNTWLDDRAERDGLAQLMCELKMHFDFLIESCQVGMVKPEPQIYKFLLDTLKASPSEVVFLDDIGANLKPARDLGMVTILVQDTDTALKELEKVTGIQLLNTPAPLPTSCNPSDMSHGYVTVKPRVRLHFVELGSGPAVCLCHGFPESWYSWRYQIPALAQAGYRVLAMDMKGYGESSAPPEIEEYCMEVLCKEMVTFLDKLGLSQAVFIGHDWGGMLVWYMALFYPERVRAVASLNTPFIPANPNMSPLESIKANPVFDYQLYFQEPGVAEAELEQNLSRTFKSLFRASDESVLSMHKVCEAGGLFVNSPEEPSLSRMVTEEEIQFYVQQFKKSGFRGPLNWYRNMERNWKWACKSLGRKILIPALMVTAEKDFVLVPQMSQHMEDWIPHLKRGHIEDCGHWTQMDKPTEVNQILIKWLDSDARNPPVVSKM

inhibition, inactive:
COc1cc(C(=O)N2CCN(C/C=C/c3ccccc3)CC2)cc(OC)c1C -12.7%
CC(C)NS(=O)(=O)c1ccc(NC(=O)C2CCCCC2)cc1 -3.1%
C=CCn1c(-c2ccc(Cl)cc2)ccc(C#N)c1=O -0.8%
COc1ccc(C(=O)Nc2ccccc2C(=O)N/N=C/c2ccccc2OC)cc1 4.7%
CCC(=O)OCc1c(C(F)(F)F)nn(C)c1Oc1cccc(C(F)(F)F)c1 7.8%
Cc1nn(-c2ccccn2)c2c1C(c1ccncc1)C1=C(CC(C)(C)CC1=O)N2 (stereo not given) -0.7%
COc1ccc2c(c1OC)C(=O)c1ccccc1C2=O -2.2%
CCOc1ccc(C(CCc2ccccc2)NC(=O)c2ccc(OC)c(OC)c2)cc1OCC (stereo not given) -23.6%
CCCC(=O)NC(Nc1ccccc1OC)C(Cl)(Cl)Cl (stereo not given) 6.5%
O=C(c1ccccc1)C(Cn1cncn1)C(Sc1ccccc1)c1ccccc1 (stereo not given) -1.8%
CC(Oc1ccc(Cl)cc1Cl)C(=O)/C=C/N(C)C (stereo not given) 15.1%
CC(C)CC(=O)N1CCC(O)(CS(=O)(=O)Cc2ccccc2)CC1 1.9%
N#Cc1ccc(-c2ccc(Cl)cc2)nc1Oc1ccc(F)cc1 7.8%
CN(C)Cc1ccccc1C1(O)c2ccccc2CSc2ccccc21 (stereo not given) 5.7%
COc1ccc(C(=O)NC(=S)Nc2ccccc2N2CCN(S(C)(=O)=O)CC2)cc1OC 12.4%
CCN(CC)CCNc1ccc(Cl)cc1[N+](=O)[O-] 6.5%
COc1ccc(SCc2noc(C(=O)NCC3CCCO3)c2C(=O)O)cc1 (stereo not given) 1.5%
CC(=O)c1cn(CCCCCCCCCCn2cc(C(C)=O)c(=O)[nH]c2=O)c(=O)[nH]c1=O -2%
Cc1ccccc1OCc1nnc(SCC(=O)N2c3ccccc3Sc3ccc(Cl)cc32)o1 -2.3%
C/C(=N/NC(=O)c1ccc(NC(=O)c2ccc(F)cc2)cc1)c1ccccc1 -3.4%
